# High-throughput results as filed in PubChem.
# Most compounds without a hit are left out; they make up all but 2.7% or so of the library.
# KLK7 zymogen act – proKLK7 zymogen activators, primary screen, biochemical, fluorescence intensity. 370,000 tested, 0.9% active. AID 652039, 2013. purified proKLK7, EDANS-DABCYL substrate fluorescence; 100% is mature enzyme control, 0% vehicle. activation, % at 7 µM. Kallikrein-7 (Homo sapiens), P49862;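 active = activation above the mean of all tested compounds plus 3 SD, computed per campaign excluding outliers beyond control limits, cut at about 13% in these data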
# PfGluPho inh – PfG6PD enzyme inhibitors, primary screen, biochemical, fluorescence intensity, uHTS | glucose-6-phosphate dehydrogenase-6-phosphogluconolactonase (Plasmodium falciparum 3D7) | PfGluPho enzyme, NADPH resazurin-diaphorase fluorescence | inhibition, % at 20 µM | 350,000 tested, 0.78% active | AID 504690, 2011;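 active = inhibition reaching at least a set limit at 20 µM in the primary screen, cut at about 59% in these data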;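 note: 0% = DMSO wells with substrate and 100% = DMSO wells lacking glucose-6-phosphate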
# FAS-TE inh – FAS thioesterase domain inhibitors, primary screen, biochemical, fluorescence intensity, uHTS. recombinant FAS-TE, OMFH fluorogenic substrate, fluorescence endpoint. inhibition, % at 15 µM. 360,000 tested, 0.67% active;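 active = compounds whose normalised, plate-corrected inhibition of enzyme fluorescence in the single-dose primary screen is 50% or more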;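 note: 0% = DMSO with enzyme and 100% = substrate without enzyme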
# Neddyl block – inhibitors of cullin neddylation, primary screen, biochemical, TR-FRET, uHTS, NAE and Ubc12; calls only at 25 µM; 360,000 tested, 0.58% active; AID 651699, 2012; in the data active = inhibition above about 36%
# PfG6PD confirm – PfG6PD inhibitors, hit retest, confirmation, biochemical, fluorescence intensity, single concentration | inhibition, % at 20 µM | 2,400 tested, 34% active | shares compounds with PfGluPho inh | recombinant PfGluPho, NADPH-diaphorase-resazurin fluorescence;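 active = inhibition of at least 50% at 20 µM in any single replicate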;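 note: 0% = DMSO with substrate and 100% = DMSO lacking glucose-6-phosphate substrate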
# Diaph ctr 10uM – diaphorase inhibitors and chemical oxidizers, confirmation, counter-screen for P. falciparum G6PD inhibitor project, biochemical, fluorescence intensity, 10 µM NADPH | 820 tested, 39% active | inhibition, % at 20 µM | shares compounds with PfGluPho inh | AID 504862, 2011 | diaphorase-coupled resazurin reduction, NADPH 10 uM;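 active = average inhibition reaching 50% or more with the compound at 20 µM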;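 note: resorufin red fluorescence formed as diaphorase reduces resazurin using NADPH; 0% = DMSO with enzyme and 100% = DMSO without enzyme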
# Diaph ctr 30uM – diaphorase inhibitors and chemical oxidizers, confirmation, counter-screen for P. falciparum G6PD inhibitor project, biochemical, fluorescence intensity, 30 µM NADPH; AID 504863, 2011; inhibition, % at 20 µM; Diaphorase/resazurin coupled assay, resorufin fluorescence; shares compounds with PfGluPho inh; 820 tested, 29% active;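 active = inhibition averaging 50% or more, tested at 20 µM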;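 note: 0% = DMSO with enzyme and 100% = DMSO wells lacking diaphorase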
# An asterisk follows results filed as active; i = inactive; . = not tested or not shown; + = active, no number.
SMILES,KLK7 zymogen act,PfGluPho inh,FAS-TE inh,Neddyl block,PfG6PD confirm,others
CC(C)[C@H](NC(=O)[C@@H]1CCCN1)C(=O)N1CCC2CCN(S(=O)(=O)c3ccccc3)CC21 (stereo not given in full),0,.,.,.,.,
Cc1ccc2cccc(Oc3ccc([N+](=O)[O-])cc3[N+](=O)[O-])c2n1,1,121*,11,i,91*,Diaph ctr 10uM=94*;Diaph ctr 30uM=80*
c1ccc(-n2c(SCc3cccc4ccccc34)nnc2-c2ccccn2)cc1,0,.,.,.,.,
Cc1cc(C)n2nc(-c3ccccc3)cc2n1,0,4,-4,.,.,
Cc1ccc(Cc2c(-c3ccc(Cl)cc3)nc3ccc(Br)cn23)cc1,-1,67*,15,i,-13,
CCCn1cc(S(=O)(=O)CC(=O)Nc2ccc(OC)cc2OC)c2ccccc21,0,67*,1,i,68*,Diaph ctr 10uM=42;Diaph ctr 30uM=33
CC(C)[C@H](NC(=O)c1ccccc1)C(=O)OCC(=O)/C=C1/N(C)c2ccccc2C1(C)C,-2,28,13,i,.,
O=C(OCc1cn(Cc2cc(F)cc(F)c2)nn1)N1CCOCC1,0,.,.,.,.,
CCCCOc1ccc(Cc2n[nH]c(=S)n2N)cc1,0,61*,-5,i,50*,Diaph ctr 10uM=-20;Diaph ctr 30uM=-17
COc1ccc(Br)c(OC)c1C(=O)NC(=O)Nc1nc(C)cc(C)n1,0,106*,-5,i,74*,Diaph ctr 10uM=68*;Diaph ctr 30uM=65*
CCOC(=O)C1Nc2ccc(C(=O)O)cc2C2C=CCC12 (stereo not given),-2,62*,-17,i,21,
Cc1cc(C(F)(F)F)nn1CC(=O)NNC(=S)Nc1ccc(Cl)cc1,0,-11,-1,i,.,
Cc1cc(NS(=O)(=O)c2ccc(NC(=O)Cc3ccc(Cl)c(Cl)c3)cc2)on1,0,.,.,.,.,
COC(=O)[C@]12C[C@H](CC(=O)NCc3ccccc3)C(=O)N(Cc3cccc4ccccc34)C1=C[C@H](C1CCCC1)O[C@@H]2C,1,.,.,.,.,
Cc1ccc(-c2nc(N)s[n+]2-c2ccccc2)cc1,0,110*,-11,i,56*,Diaph ctr 10uM=-35;Diaph ctr 30uM=-23
Cn1c(C(=O)Nc2ccc3c(c2)OCCO3)cc2sccc21,0,66*,10,i,18,
COC(=O)C[C@H]1CC[C@H]2[C@H](COc3ccc(NS(=O)(=O)c4ccccc4C)cc3C(=O)N2C)O1,0,.,.,.,.,
O=[N+]([O-])c1ccc(Cl)c(CN2CCN(c3ncc(Cc4ccccc4)cn3)CC2)c1,0,.,.,i,.,
Nc1ccccc1SCc1csc(-c2ccc(Cl)cc2)n1,0,60*,28,i,5,
Cc1c(C)c2c(OCC(=O)NCc3cccnc3)cc3c(c2oc1=O)CCC(C)(C)O3,-8,13,-13,.,.,
CN(CCc1ccccn1)C(=O)c1cc2ccccn2n1,0,.,.,.,.,
CC(C)N1CC(O)=C(c2nc3ccccc3[nH]2)C1=N,0,-24,-8,i,.,
O=c1[nH]c2cc3c(cc2cc1CN(Cc1cccnc1)C(=S)NCc1ccco1)OCO3,0,5,-7,i,.,
Cc1oc2c(c(C)cc3oc(=O)c(CC(=O)N[C@@H](C)C(=O)O)c(C)c32)c1C,9,-11,-6,.,.,
Cc1cccn2c(=O)c(/C=C(\C#N)S(=O)(=O)c3ccccc3)c(N3CCN(C)CC3)nc12,1,2,7,i,.,
SMILES,KLK7 zymogen act,PfGluPho inh,FAS-TE inh,Neddyl block,PfG6PD confirm,others
NC(=O)c1ccc(Nc2nnc(-c3ccc(O)cc3)c3ccccc23)cc1,4,1,0,.,.,
COc1cccc(-c2cnc3c(NC=O)cc(-c4ccccc4)cn23)c1,-1,.,20,i,.,
COc1cc(C)ccc1Oc1ccc([N+](=O)[O-])cc1,0,63*,24,i,16,
COc1cnn(-c2ccccc2)c(=O)c1SCc1ccc(Cl)cc1Cl,0,66*,9,i,-3,
Cc1ccc(NC(=O)CS(=O)(=O)c2cn(C)c3ccccc23)c(C)c1,0,16,-2,i,.,
COC(=O)c1sc2nc(C)cc(C)c2c1N,1,7,-2,.,.,
COC1=CC(=O)c2c(ccc3ncnc(N)c23)C1=O,2,127*,-6,i,108*,Diaph ctr 10uM=99*;Diaph ctr 30uM=100*
CNc1nc(-c2ccccc2)[n+](-c2ccc(C)cc2)s1,0,108*,-13,i,107*,Diaph ctr 10uM=-25;Diaph ctr 30uM=-13
COCCCNC(=O)C[C@H]1C[C@@]2(C(=O)OC)C(=C[C@H](C(C)C)O[C@@H]2C2CC2)N(CCc2ccc(OC)c(OC)c2)C1=O,0,.,.,.,.,
Cn1c(=O)[nH]c(=O)c2c1nc([N+](=O)[O-])n2Cc1ccccc1,0,86*,24,i,88*,Diaph ctr 10uM=50;Diaph ctr 30uM=51*
Nc1ccc(Cc2ccc(N)c(O)c2)cc1O,-1,72*,-6,i,46,
COc1cccc(N2CCN(CC(=O)NCc3ccc(Cl)cc3)CC2)c1,0,.,.,.,.,
C[C@H]1COc2cccc(N3CCCC3)c2S(=O)(=O)N1C,0,.,.,.,.,
Cc1ccc(-c2ccc(/C=C3\C(=O)ON=C3c3ccccc3)o2)c([N+](=O)[O-])c1,0,70*,-6,i,5,
Clc1ccc([C@H]2OC[C@@]3(CNC4CCCCC4)CS[C@H](c4ccc(Cl)cc4)N23)cc1,-1,.,.,.,.,
CN(C)S(=O)(=O)c1cccc(C(=O)N/N=C\c2ccnc3ccccc23)c1,0,.,.,.,.,
Nc1ccc(S(=O)(=O)c2cc(O)c3ccccc3c2O)cc1,-1,103*,-27,i,70*,Diaph ctr 10uM=33;Diaph ctr 30uM=19
O=C(CSc1nc2cc(Cl)ccc2s1)c1cc2ccccc2o1,0,64*,21,i,5,
Cn1cc(S(=O)(=O)CC(=O)Nc2ccc(Br)cc2)c2ccccc21,0,87*,0,i,39,
CCOC(=O)C1CCN(C(=O)Nc2ccc3nc(-c4ccco4)c(-c4ccco4)nc3c2)CC1,.,71*,0,i,3,
Oc1ccccc1NCC(O)Cn1ccc2ccccc21 (stereo not given),0,66*,4,i,28,
CCN(C(=O)COC(=O)c1cc([N+](=O)[O-])ccc1N1CCOCC1)C1CCS(=O)(=O)C1 (stereo not given),-1,-5,4,i,.,
Cc1oc2c(C)c3oc(=O)c(CCC(=O)NCCCn4ccnc4)c(C)c3cc2c1C,-1,14,-11,.,.,
Cc1ccccc1OCC(=O)N/N=C/c1cccc(Oc2ccc([N+](=O)[O-])cc2[N+](=O)[O-])c1,0,127*,38,i,93*,Diaph ctr 10uM=87*;Diaph ctr 30uM=71*
N#Cc1cc2c([nH]c1=S)CCCCCC2,0,63*,-8,i,22,
O=C(Nc1ccc(N2CCCCC2)c(Cl)c1)c1ccc2c(c1)OCCO2,-1,99*,19,i,-6,
CCc1nn2c(N3CCOCC3)cc(C)nc2c1-c1ccc(F)cc1,-1,-7,11,i,.,
C=CCNc1oc(-c2cccc(Cl)c2)nc1C#N,0,4,15,i,.,
